Bioassay records: PubChem, National Center for Advancing Translational Sciences (NCATS)
POLH inh: blocks human DNA polymerase eta activity; recombinant Pol eta, fluorescent DNA replication assay; Potency, µM (highest dose often 114 µM), most hits filed as inhibitors; Q9Y253; AID 588591; 390,000 compounds, 1.2% hits
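Fluorescent replication assay: 50 nM final substrate added after a 15 min room-temperature compound preincubation with 10 nM enzyme. Signal taken at 0 min and again at 10 min.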
POLK inh: blocks human DNA polymerase kappa activity | Q9UBT6 | purified Pol kappa, fluorescent DNA synthesis assay, 10 min | Potency, µM (top dose mostly 107 µM), hits mostly inhibitors | 400,000 compounds, 0.53% hits
Target sequence (Q9UBT6 whole entry, looked up): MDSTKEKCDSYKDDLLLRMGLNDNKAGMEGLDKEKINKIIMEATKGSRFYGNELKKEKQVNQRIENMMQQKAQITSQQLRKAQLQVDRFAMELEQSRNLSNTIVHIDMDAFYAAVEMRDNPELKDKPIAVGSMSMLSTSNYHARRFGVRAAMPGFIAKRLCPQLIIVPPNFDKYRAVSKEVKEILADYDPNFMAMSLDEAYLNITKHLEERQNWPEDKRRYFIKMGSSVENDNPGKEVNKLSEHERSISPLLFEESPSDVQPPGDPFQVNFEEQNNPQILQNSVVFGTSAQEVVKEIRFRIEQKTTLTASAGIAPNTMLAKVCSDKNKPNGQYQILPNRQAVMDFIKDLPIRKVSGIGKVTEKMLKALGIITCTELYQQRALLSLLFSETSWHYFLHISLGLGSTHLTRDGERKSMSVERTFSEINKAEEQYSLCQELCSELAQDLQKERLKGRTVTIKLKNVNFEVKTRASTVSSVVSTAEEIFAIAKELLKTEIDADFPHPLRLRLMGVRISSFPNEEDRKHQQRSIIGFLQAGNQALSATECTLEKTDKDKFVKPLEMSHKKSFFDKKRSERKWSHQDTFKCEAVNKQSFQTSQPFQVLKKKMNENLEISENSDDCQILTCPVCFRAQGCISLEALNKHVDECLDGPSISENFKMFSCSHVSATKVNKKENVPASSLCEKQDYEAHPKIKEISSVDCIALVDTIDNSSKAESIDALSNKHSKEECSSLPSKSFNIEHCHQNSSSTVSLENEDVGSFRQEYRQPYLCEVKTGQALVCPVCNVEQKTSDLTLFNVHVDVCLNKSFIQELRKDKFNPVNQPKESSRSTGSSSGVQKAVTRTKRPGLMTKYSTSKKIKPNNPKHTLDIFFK
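Fluorescent qHTS in 1536-well format: enzyme (10 nM) and compound sat 15 min at room temperature before 50 nM substrate (final) was added. Signal taken at 0 and 10 min; no-enzyme buffer wells were negative controls.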
POLB inh: DNA polymerase beta (human) inhibition | P06746 | Pol beta primer extension/strand displacement, fluorescence kinetic | Potency, µM (series often up to 114 µM), hits mostly inhibitors | 340,000 compounds, 1.3% hits | AID 485314
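Reaction started by 50 nM substrate onto compound-treated Pol beta (10 nM, 15 min preincubation, room temperature); plates read at 0 min and 10 min. Normalized concentration-effect data fitted by four-parameter Hill equation.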
POLI inh: blocks human DNA polymerase iota activity; Q9UNA4; Pol iota fluorescent replication assay, 10 min; Potency, µM (series often up to 115 µM), usual class: inhibitors; 390,000 compounds, 1% hits
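Fluorescent replication assay read twice, at 0 min and 10 min after adding 50 nM (final) substrate. Enzyme (10 nM) and compounds were first incubated 15 min at room temperature; enzyme-free buffer wells were negative controls.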
WRN helicase inh: blocks human WRN helicase. Q14191. WRN helicase unwinding, fluorescent forked duplex, kinetic. Potency, µM (titrated, usually from 114 µM), usual class: inhibitors. 360,000 compounds, 0.46% hits. AID 651768; also: nearly all actives have a fitted effect of over 55% in size
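WRN at 20 nM final was preincubated with compound for 15 min at room temperature; reaction started with 100 nM forked duplex oligonucleotide carrying fluorophore and quencher plus 2 mM ATP (final). Unwinding followed kinetically by red fluorescence (ex 525/em 598 nm).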
PI5P4Ka inh: inhibitors of human PI5P4K alpha; max response, %; 330,000 compounds, 1.2% hits; PI5P4Kalpha enzyme, ADP-Glo luminescence, 60 min; stronger effect = lower value; active = max response of -50% or lower; inconclusive = between -30% and -50%; inactive = -30% or higher; also: value at the top dose of about 77 µM
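Compounds were pin-transferred onto PI5P4Kalpha and substrate in HEPES pH 7.4 buffer with EGTA, CHAPS and 5% DMSO. ATP (5 microM final) started the reaction, which ran 60 minutes at room temperature before ADP-Glo detection.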
Of the large screens only hits and unclear results are named; the others gave an inactive call. The list is not random: actives were taken first. Their share in the collection is about 2.8%. Unless noted, calls follow the shape of the dose curve; as a rule, active = well fitted curve in the direction sought with a large enough effect; inconclusive = small, poorly fitted or top-dose-only effect, or another doubt; inactive = no such curve, though single readings can be large; an effect the other way counts as inactive or inconclusive.

CCN(Cc1ccccc1)C(=O)Cn1c(=O)oc2cc(S(=O)(=O)N3CCCCCC3)ccc21	none (no result: POLH inh, WRN helicase inh, PI5P4Ka inh)
O=C(Nc1nnc(-c2ccco2)o1)c1ccc(N2C(=O)CCC2=O)cc1	POLB inh inconclusive, POLI inh 22.4µM
COc1ccccc1-c1ccc(/C=C2/C=C(CC(C)C)OC2=O)o1	POLB inh 25µM, POLI inh inconclusive
Cc1ccc(-n2c(=O)c3cccnc3n2CC(=O)Nc2ccc(Br)cc2)cc1C	none (no result: WRN helicase inh, PI5P4Ka inh)
CCc1ccc(S(=O)(=O)/N=C2/C=C(Sc3ncn[nH]3)C(=O)c3ccccc32)cc1	POLH inh 6.31µM, POLI inh 1.12µM, WRN helicase inh 20µM, PI5P4Ka inh -94.3
CN(C(=O)CSc1nc(-c2ccccc2)no1)c1ccc(F)cc1	none (no result: WRN helicase inh, PI5P4Ka inh)
CCS(=O)(=O)N1Cc2ccccc2CC1C(=O)NCCc1ccccc1 (stereo unspecified)	POLB inh 50.1µM, POLI inh inconclusive
COc1cc(/C=C2\NC(=S)N(C)C2=O)ccc1O	none
NC(=N\N=Cc1ccco1)/C(N)=N/N=Cc1ccco1	POLH inh 44.7µM, POLI inh inconclusive (no result: POLB inh)
CC(C)(C)n1ncc2c(=O)n(Cc3cccc(Cl)c3Cl)cnc21	none (no result: POLH inh, POLB inh, WRN helicase inh, PI5P4Ka inh)
CCN(CC)C(=O)C1=C(C)NC(=O)NC1c1c(F)cccc1Cl (stereo unspecified)	POLB inh 89.1µM
S=c1[nH]nc(COc2ccccc2)n1/N=C/C=C/c1ccccc1	none
CCCOC(=O)c1c(NC(=O)C2C3C=CC(C3)C2C(=O)O)sc2c1CCC(C)C2 (stereo unspecified)	POLH inh inconclusive, POLI inh inconclusive, PI5P4Ka inh -59.0
Cc1cccc(NC(=O)c2oc3c(c2C)-c2[nH]ncc2CC3)c1C	none (no result: WRN helicase inh, PI5P4Ka inh)
O=C(O[C@@H]1OC2COC(=O)c3cc(O)c(O)c(O)c3-c3c(cc(O)c(O)c3O)C(=O)O[C@@H]([C@H]1O)[C@@H]2O)c1cc(O)c(O)c(O)c1	POLB inh 0.16µM, POLI inh inconclusive, WRN helicase inh inconclusive, PI5P4Ka inh -102
NC(=O)COC(=O)CC12CC3CC(CC(Br)(C3)C1)C2	none
Cc1ccc(-n2nc3c(c2NC(=O)CC(C)C)CS(=O)(=O)C3)cc1	none
CCOc1ccc(/C=C2\SC(=S)N(C)C2=O)cc1OC	none
Oc1c(Br)cc(/C=N/n2c(-c3ccccc3)n[nH]c2=S)c(Br)c1O	POLB inh 0.251µM (no result: POLH inh, POLK inh, POLI inh, WRN helicase inh, PI5P4Ka inh)
Nc1cc(Cl)ccc1N1CCCCC1	none
COc1ccccc1NC(=O)COC(=O)c1ccc([N+](=O)[O-])s1	POLH inh inconclusive, POLB inh 7.08µM, POLI inh 79.4µM
O=C(COc1ccc2ccccc2c1)Nc1ccc(Cc2ccncc2)cc1	POLH inh inconclusive, POLB inh inconclusive, POLI inh 25.1µM (no result: PI5P4Ka inh)
Cc1cc2[nH]c(=O)c(=O)[nH]c2cc1S(=O)(=O)N1CCN(c2cccc(Cl)c2)CC1	POLB inh 35.5µM, POLI inh inconclusive
CC[C@H](C)C1NC(=O)[C@H](CC(=O)O)NC(=O)c2cc([N+](=O)[O-])cc(I)c2NCCC(C(N)=O)NC1=O (stereo partly specified)	POLH inh 25.1µM, POLK inh 79.4µM, POLI inh inconclusive
O=[N+]([O-])c1ccc(C(c2sc3nc(-c4ccco4)nn3c2O)N2CCN(Cc3ccccc3)CC2)cc1 (stereo unspecified)	none (no result: WRN helicase inh, PI5P4Ka inh)
CCOC(=O)CCCN1CC(O)=C(c2nc(-c3ccc(Cl)cc3)cs2)C1=N	none
CCOc1cc(/C=C2/C(=O)N(c3ccccc3)N=C2C)ccc1OC(=O)c1ccco1	POLI inh 1µM, WRN helicase inh inconclusive (no result: PI5P4Ka inh)
COc1ccc2c(CC(=O)OCC(=O)Nc3ccc(S(N)(=O)=O)cc3)coc2c1	none
Cc1cccc[n+]1C1C(c2ccccc2)C(C#N)=C(C(=C=[N-])C#N)NC1(O)C1CC1 (stereo unspecified)	POLH inh inconclusive, POLK inh inconclusive, POLI inh inconclusive, WRN helicase inh inconclusive, PI5P4Ka inh -74
COc1ccc(/C=C2\CCn3c2nc2cc(C(=O)O)ccc2c3=O)cc1O	POLH inh 18µM, POLB inh 25µM, POLI inh inconclusive, WRN helicase inh inconclusive, PI5P4Ka inh -54
CCC(Sc1nc2ccccc2c2nc(CCn3cncc3C)nn12)C(=O)Nc1cccc(OC)c1 (stereo unspecified)	POLB inh 50µM (no result: WRN helicase inh, PI5P4Ka inh)
O=c1[nH][nH]c2c1[C@H](CCc1cccc(Cl)c1)O[C@H](CCc1ccccc1)C2	none (no result: POLH inh, POLK inh, POLB inh, POLI inh)
CCc1nnc(N/N=C/c2ccc(N3CCC(C)CC3)c([N+](=O)[O-])c2)n1N	POLI inh 8.9µM
COc1ccc(O)c(/C=N/NC(=O)c2ccc(CSc3nc(C)cc(C)n3)cc2)c1	POLH inh inconclusive, POLK inh inconclusive, POLB inh 25.1µM, POLI inh inconclusive, WRN helicase inh inconclusive
Cc1cccc(-c2nnc(C3CCN(S(=O)(=O)c4cccc(Cl)c4)CC3)o2)c1	none (no result: WRN helicase inh, PI5P4Ka inh)
CCCCN(CC)C(=O)CCn1c(=O)c2cccn2c2cccnc21	none (no result: WRN helicase inh, PI5P4Ka inh)
CCCCc1nc(NCCNC(=O)c2ccco2)c(C#N)c2c1CSC(C)(C)C2	POLH inh 89µM, POLK inh inconclusive, POLI inh inconclusive, WRN helicase inh inconclusive (no result: PI5P4Ka inh)
CCCCNC1=CC(=O)C(NCCCC)=CC1=O	POLI inh 31.6µM (no result: POLB inh)
COc1ccc(/C=N/NC(=O)c2nn(-c3ccc(Cl)cc3)c(=O)c3c(N)scc23)cc1	POLI inh inconclusive (no result: PI5P4Ka inh)
COc1ccc(/C=N/Nc2cc(C)nc3c(C)cccc23)cc1	POLH inh inconclusive, POLB inh 25.1µM, WRN helicase inh inconclusive
CCCSC1=NC2(CCN(C(=O)NC3CCCCC3)CC2)N=C1c1ccc(OC)cc1	none (no result: WRN helicase inh, PI5P4Ka inh)
COc1cc(/C=C(\C#N)C(=O)Nc2cccc(C(=O)O)c2)ccc1OCc1ccc(F)cc1	POLH inh 50.1µM, POLB inh 44.7µM, POLI inh inconclusive
N#CC1=C(N)SC(N)=C(C#N)C1c1ccc([N+](=O)[O-])cc1	POLI inh inconclusive, PI5P4Ka inh -84
COc1ccc2c(c1)c(=O)oc1cc(OCC(=O)N3CCC(C)CC3)ccc12	POLH inh 79µM, POLK inh inconclusive, POLB inh 22µM, POLI inh 18µM, WRN helicase inh inconclusive (no result: PI5P4Ka inh)
COc1c(C)cc(Br)cc1C(=O)Nc1cccc(NC(=O)c2ccco2)c1	none
CC(C)c1ccc(S(=O)(=O)/N=C2/C=C(Sc3ncn[nH]3)C(=O)c3ccccc32)cc1	POLH inh 13µM, POLK inh 79µM, POLB inh 22µM, POLI inh 3.5µM, WRN helicase inh 32µM, PI5P4Ka inh -79
Cc1ccnc(SCC(=O)c2cccc([N+](=O)[O-])c2)n1	none
Cc1cc(N)cc(C)c1-c1c(Br)cc(N)cc1Br	none (no result: POLB inh)
Cc1cc(N(C)C)c(C)cc1/C=C/c1ccnc2ccccc12	POLI inh 89.1µM (no result: POLH inh, POLB inh, WRN helicase inh, PI5P4Ka inh)
Oc1c(/C=N/c2ccccn2)sc2ccccc12	POLB inh 22µM
Cc1cc(C(O)c2ncc(-c3ccc(Oc4ccccc4)cc3)[nH]2)ccc1F (stereo unspecified)	none (no result: POLH inh, POLK inh, POLB inh, POLI inh)
CCCCN1CC(O)=C(c2nc(-c3ccc(Br)cc3)cs2)C1=N	POLH inh inconclusive, POLB inh 5µM
O=C(CCc1nc2cccnc2n1Cc1cccs1)Nc1cccc(C(F)(F)F)c1	none (no result: WRN helicase inh, PI5P4Ka inh)
Cc1ccc(NC(=O)CCn2c(=O)c3cccn3c3ccccc32)c(C)c1	POLI inh 89µM
